Shown are actives, neighbours in structure and some others; about 2.4% of the full set was active somewhere.
Pol eta inh: blocks human DNA polymerase eta activity; recombinant Pol eta, fluorescent DNA replication assay; Q9Y253; Potency, µM (doses to about 114 µM), for the others: at the highest dose activity change, negative = inhibition, actives largely listed as inhibitors; 1.2% of 390,000 active; note: % is set by controls: 0 for no effect and ±100 for the full control effect
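Pol eta (10 nM) was preincubated with compounds for 15 min at room temperature, after which fluorescent replication substrate (50 nM final) was added to start the reaction. Fluorescence was read kinetically at 0 and 10 min.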
POLK inh: DNA polymerase kappa (human) inhibition | Q9UBT6 | purified Pol kappa, fluorescent DNA synthesis assay, 10 min | Potency, µM (doses to about 107 µM), for the others: top-dose activity, negative = inhibition, actives largely listed as inhibitors | 0.53% of 400,000 active | AID 588579; note: % is set by controls: 0 for no effect and ±100 for the full control effect
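Activity was followed as the change in fluorescence between reads at 0 and 10 min after starting the reaction with 50 nM substrate. Beforehand, 10 nM polymerase had been preincubated with compound for 15 min at room temperature.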
POLB inh: inhibitors of human DNA polymerase beta; P06746; Pol beta primer extension/strand displacement, fluorescence kinetic; Potency, µM (titrated, usually from 114 µM), for inactives: at the highest dose activity change, negative = inhibition, usual class: inhibitors; 1.3% of 340,000 active; note: % is set by controls: 0 for no effect and ±100 for the full control effect
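Pol beta (10 nM) and compounds were preincubated 15 min at room temperature, then 50 nM substrate (final) started primer extension/strand displacement. Reads were taken at 0 and 10 min; concentration-response data were fitted to a four-parameter Hill equation.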
GLS inhibitor: glutaminase GLS (human) inhibition; O94925; GLS enzymatic activity, qHTS titration; Potency, µM (highest dose often 45.5 µM), without a hit: at the top dose activity change, negative = inhibition, hits mostly inhibitors; 0.21% of 410,000 active; AID 624170; note: % is set by controls: 0 for no effect and ±100 for the full control effect
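Coupled fluorescence readout: glutamate oxidase/HRP/Amplex Red detect glutamate formed by hKGA from L-glutamine (1 mM solution added). Buffer 45 mM KH2PO4 pH 8.2, 0.02% Tween-20; reads at t0 and 30 min RT.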
APE1 inh: inhibitors of human APE1 endonuclease. P27695. recombinant APE1, TAMRA/BHQ-2 abasic DNA cleavage fluorescence. Potency, µM (series often up to 65.8 µM), for inactives: at the top dose activity change, negative = inhibition, hits mostly inhibitors. 0.35% of 350,000 active. AID 2517;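 note: plate controls were vehicle for no effect and reference inhibitor for full effect; nearly all actives have a fitted effect of over 55% in size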
Target sequence (P27695 whole entry, looked up): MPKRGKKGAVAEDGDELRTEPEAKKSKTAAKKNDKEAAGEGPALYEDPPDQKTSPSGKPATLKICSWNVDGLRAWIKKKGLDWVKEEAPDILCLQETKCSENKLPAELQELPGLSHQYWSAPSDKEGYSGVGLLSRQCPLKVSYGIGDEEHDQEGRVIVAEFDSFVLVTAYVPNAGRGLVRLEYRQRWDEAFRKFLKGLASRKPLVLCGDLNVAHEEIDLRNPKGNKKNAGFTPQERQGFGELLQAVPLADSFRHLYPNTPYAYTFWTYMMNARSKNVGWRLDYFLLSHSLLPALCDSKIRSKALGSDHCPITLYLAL
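Activity was derived from the fluorescence gain between first and third kinetic reads (60 s intervals, ex 525/em 598 nm) after 50 nM THF-abasic TAMRA/BHQ-2 duplex was added to 0.75 nM APE1 preincubated 15 min with compound.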
POLI inh: DNA polymerase iota (human) inhibition | Pol iota fluorescent replication assay, 10 min | Potency, µM (doses to about 115 µM), for the others: at the highest dose activity, negative = inhibition, most hits filed as inhibitors | 1% of 390,000 active
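Fluorescent replication assay read twice, at 0 min and 10 min after adding 50 nM (final) substrate. Enzyme (10 nM) and compounds were first incubated 15 min at room temperature; enzyme-free buffer wells were negative controls.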
* hit, by the source's call; u = inconclusive; x = not tested or not shown; [ ] = dose if it differs, or a comment. Calls come from the whole dose curve; as a rule, active = well fitted curve in the direction sought with a large enough effect; inconclusive = small, poorly fitted or top-dose-only effect, or another doubt; inactive = no such curve, though single readings can be large; an effect the other way counts as inactive or inconclusive. Potency is the fitted concentration of half-maximal effect.

SMILES	Pol eta inh	POLK inh	POLB inh	GLS inhibitor	APE1 inh	POLI inh
CCN1C(=O)[C@H]2[C@@H](c3ccc(-c4ccc(F)cc4)cc3)N[C@@](C)(C(=O)OC)[C@H]2C1=O	-4.2%	2.5%	x	-10.8%	0.2%	3.5%
Cc1ccc(NC(=O)CSc2cn(CC(=O)N3CCCC3)c3ccccc23)cc1Cl	7.6%	-19.6%	-11.9%	-1.1%	x	-13.4%
O=S(=O)(c1ccc(NC(=S)NN=C2CCCCC2)cc1)N1CCOCC1	1.1%	-12.7%	-17.6%	u	35.5µM*	90.8%
O=C(Cc1cccs1)N(c1ccccc1)C1C=CS(=O)(=O)C1 (stereo unspecified)	-7.9%	-11.0%	u	11.0%	-5.5%	56.2µM*
COC(=O)C1CCN(C(=O)COC(=O)CNS(=O)(=O)c2ccc(SC)c([N+](=O)[O-])c2)CC1	u	-41.3%	x	1.2%	11.9µM*	79.4µM*
N#Cc1ccc(CSc2nnc(NC(=O)c3ccc4ncsc4c3)s2)cc1	31.6µM*	-6.5%	16.5%	3.98µM*	17.7%	u
O=C(COC(=O)/C=C/c1ccccc1[N+](=O)[O-])NC(=O)NC1CCCC1	-16.6%	-5.4%	x	4.9%	-3.3%	50.1%
O=C(NCc1ccco1)C1CCCN(S(=O)(=O)c2ccc(-n3cnnn3)cc2)C1 (stereo unspecified)	20µM*	u	25.1µM*	0.7%	u	u
COc1cc(NC(=O)CSc2nnc3c(n2)[nH]c2ccc(S(=O)(=O)NC(C)C)cc23)cc(OC)c1OC	17.8µM*	u	u	-11.0%	u	44.7µM*
COc1ccc(CN2[C@@H](CC(=O)O)c3ccc(/C=C/C(=O)O)cc3S2(=O)=O)cc1	x	35.5µM*	x	x	x	50.1µM*
COc1ccccc1Cn1c(=S)[nH]c2cc(C(=O)NCCN(C)C)ccc2c1=O	-6.5%	-22.0%	0.1%	10µM*	18.6%	u
CS(=O)(=O)c1ccc(-c2cccc(NC(=O)c3ccc4c(c3)OCO4)c2)nn1	2.1%	x	x	-5.4%	x	x
COC(=O)c1cccc(NC(=O)CSc2nc(O)c(-c3ccccc3)c(=O)[nH]2)c1	25.1µM*	u	u	-10.4%	-8.8%	u
O=C(Nc1ccc(Cl)c(Cl)c1)N1CCCCCC1	-12.8%	89.1µM*	47.5%	-9.8%	16.6%	u
Cc1ccc(C(=O)c2cn(CC(=O)NCc3ccccc3)c3nc(C)ccc3c2=O)cc1	0.7%	5.1%	35.4%	-0.5%	x	15.4%
COc1cc(OC)cc(C(=O)N2CCC(N3CCN(c4ccccc4)CC3)CC2)c1	-1.6%	-7.5%	-28.6%	12.6%	2.5%	-8.9%
CCCCOc1cccc(C(=O)O)c1	-9.5%	-3.4%	-19.6%	4.8%	-0.4%	7.4%
Cc1ccc(CNC(=O)c2cc3c(=O)oc4ccc(C)cc4c3s2)cc1	-19.7%	-16.0%	13.3%	2.2%	x	33.1%
Cc1cccc(CSc2nc3c(sc4ccccc43)c(=O)n2CCC(=O)NC(C)C)c1	-21.6%	-1.8%	25.1µM*	5.3%	x	24.5%
CN(CC(=O)Nc1ccc(Cl)c(C(F)(F)F)c1)C(=O)/C=C/c1ccco1	-23.2%	-8.5%	0.4%	-1.8%	-9.0%	1.0%
Cc1ccc(NC(=O)CCC(=O)c2cccs2)nc1	u	-22.1%	x	3.7%	17.4%	u
O=C(CSc1ccc([N+](=O)[O-])cn1)Nc1ccc2[nH]c(=O)[nH]c2c1	2.2%	2.9%	5.5%	7.5%	7.0%	39.7%
CC(NC(=O)COC(=O)c1cc([N+](=O)[O-])ccc1N1CCOCC1)c1ccc(F)cc1 (stereo unspecified)	56.2µM*	u	x	-15.1%	-6.8%	u
CC(=O)Nc1ccc(-c2cc(N)n(-c3ccccc3)n2)cc1	-8.5%	3.3%	0.6%	-5.3%	-3.0%	48.4%
O=C(NC(=S)Nc1ccccc1Cl)c1ccco1	2.8%	-24.3%	-2.6%	0.0%	0.0%	20.0%
CS(=O)(=O)N(CC(=O)N1CCN(c2ccccc2)CC1)Cc1ccc(Cl)cc1	-14.8%	-6.0%	0.3%	8.6%	16.1%	16.1%
